Here are results for 20 sequences from the OligoGym collection.
Note: reference of the scale not given here.

The target of one assay is MAGEA2B. In words: pooled miR-30 sensor sort-seq; sequence = guide strand. The following applies: shRNA.
In the case of TTGCATGAGCAGCTTCCTGGGA, the sensor-assay potency score (higher = more potent) is -0.244. ATTTCTGAGGACACTCTCCAGC yielded a sensor-assay potency score (higher = more potent) of -1.24. On the same count and under the same terms, the result for TCCAGGTCGGGAAACATTCTTG reads -1.23. Still for that read-out and setting: the result for TCTGAGGACACTCTCCAGCATT reads -1.1; that for TTGATGGTAGTCGAGAAGCTGG, -0.963; that for TCTTCCTACTGATTGCTGCTTG, -0.703. Still for that read-out and setting: with TCTTGCATGAGCAGCTTCCTGG the figure was -1.1; with TAGTGTATGGTGCAGGACTTTC, -1.11. In the case of AAATGTGAGGTTCTCCACCGAT, the sensor-assay potency score (higher = more potent) was -0.397.

For another assay, the target named is MAGEA8. The description is as above. Particulars: shRNA.
In turn, TGTGGGAATCTGCACATCCATA gave a sensor-assay potency score (higher = more potent) of -1.63. As to TAGAGGAGGAGGATGCAGCCTT, the sensor-assay potency score (higher = more potent) was -0.332. Same read-out and setting: with TTCTTTATGTCTTTATCTCATG the figure was -1.14; with TTTCTCATCAAGTGCTTCCCGG, -0.5. Still for that read-out and setting: the result for TTTATGTCTTTATCTCATGTAT reads -0.397; that for TAATCCTCTGCTCTTGTAGTGT, -0.188. Same read-out and setting: the result for TTCCTCAGCCTTGTAGCGCTGA reads 0.23; that for TTCTCATCAAGTGCTTCCCGGA, -0.615.

TTTGATGACACTCTCAAGCATT returned a sensor-assay potency score (higher = more potent) of -0.926. Same read-out and setting: with TAGCGCACAGGATCACTGCCGG the figure was -0.803; with ATCAATGCCAAAGATCACCTGC, 0.274.
